Screens as filed in PubChem.
Hits are enriched below; roughly 5.7% of the tested compounds scored in any of these assays.
hcDAF-12 act: H. contortus DAF-12 activation, primary screen; HEK293 hcDAF-12 lit1-tk-luc reporter, luminescence; 0% DMSO, 100% Δ7-dafachronic acid; actives 1.4% (n = 370,000); activation, % at 6.8 µM;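 active = activation above the mean of all tested compounds plus 3 SD, cut at about 5.5% in these data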;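 also: 100% = response to 3 µM Δ7-dafachronic acid high control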
DAX1 inh-1: NR0B1 (DAX1) inhibition | P51843 | HEK293 Gal4-DAX1 luciferase reporter, luminescence | inhibition, % at 6.75 µM | actives 0.99% (n = 340,000) | AID 504766;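 active = inhibition above the mean over all tested compounds plus 3 SD, cut at about 4.2% in these data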;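 also: 0% = DAX1-transfected cells with DMSO and 100% = empty-vector control cells with DMSO; inhibition shows as a rise in luminescence from relieved DAX1 repression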
DAX1 inh-2: DAX1 (NR0B1) inhibition, primary screen; HEK293T StAR-luciferase reporter, SF-1/DAX-1 repression relief; inhibition, % at 6.8 µM; actives 1.1% (n = 370,000); AID 652010;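 active = inhibition above the mean over all tested compounds plus 3 SD, cut at about 3.6% in these data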;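 also: 0% = DAX-1 cells with DMSO and 100% = cells lacking DAX-1 with DMSO; higher inhibition means more luminescence from relief of DAX-1 repression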
AHR activator: human AHR activation; AHR-responsive luciferase reporter cells, luminescence; activation, % at 5 µM; actives 2.5% (n = 320,000); AID 2796; in the data active = activation above about 47%;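 also: 0% = vehicle wells and 100% = reference agonist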
Target sequence (P35869 whole entry, looked up): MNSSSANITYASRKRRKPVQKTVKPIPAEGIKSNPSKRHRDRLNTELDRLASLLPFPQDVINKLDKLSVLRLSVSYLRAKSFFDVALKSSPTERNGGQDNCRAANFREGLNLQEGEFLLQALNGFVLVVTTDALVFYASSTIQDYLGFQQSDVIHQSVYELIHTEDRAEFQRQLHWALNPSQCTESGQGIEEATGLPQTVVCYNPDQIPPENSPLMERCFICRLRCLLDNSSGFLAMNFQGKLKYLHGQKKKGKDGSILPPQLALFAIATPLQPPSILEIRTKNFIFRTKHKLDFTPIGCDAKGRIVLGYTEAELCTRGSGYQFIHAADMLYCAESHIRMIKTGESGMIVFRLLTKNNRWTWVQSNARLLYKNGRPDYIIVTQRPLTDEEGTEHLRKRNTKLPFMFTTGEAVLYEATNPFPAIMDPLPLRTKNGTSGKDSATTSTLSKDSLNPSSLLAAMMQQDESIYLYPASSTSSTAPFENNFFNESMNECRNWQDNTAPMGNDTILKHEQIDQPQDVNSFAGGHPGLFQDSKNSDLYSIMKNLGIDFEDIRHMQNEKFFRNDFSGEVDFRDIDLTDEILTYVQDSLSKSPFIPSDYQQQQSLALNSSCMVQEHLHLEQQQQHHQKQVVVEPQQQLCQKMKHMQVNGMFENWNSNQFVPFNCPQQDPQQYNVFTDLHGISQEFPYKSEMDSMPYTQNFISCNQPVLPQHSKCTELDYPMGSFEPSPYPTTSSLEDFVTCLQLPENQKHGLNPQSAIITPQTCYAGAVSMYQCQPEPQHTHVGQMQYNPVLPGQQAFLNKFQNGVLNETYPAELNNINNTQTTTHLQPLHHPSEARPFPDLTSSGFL
hgDAF-12 ag: agonists of H. glycines DAF-12 nuclear receptor; HEK293 GAL4-hgDAF12 UAS-luciferase reporter, agonist luminescence; normalized to butyrate control; activation, % at 6.8 µM; actives 1.8% (n = 370,000); AID 687014;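 active = activation above a cutoff set at the mean of all screened compounds plus 3 SD, cut at about 10% in these data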;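 also: 0% = DMSO wells and 100% = sodium butyrate wells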
ssDAF-12 act: activators of S. stercoralis DAF-12 nuclear receptor; HEK293 ssDAF-12/GRIP1 lit1-tk-luc reporter, luminescence; % of 3 µM dafachronic acid response; activation, % at 6.8 µM; actives 1% (n = 370,000);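 active = activation above the mean over all tested compounds plus 3 SD, cut at about 0.9% in these data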;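 also: 0% = DMSO-only wells and 100% = 3 µM delta7-dafachronic acid wells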
LXR ag: LXR-beta agonism as hcDAF-12 counter-screen; shares compounds with hcDAF-12 act; HEK293 Gal4-LXR tk-luc reporter, luminescence, 24 h; normalized: DMSO 0%, positive control 100%; activation, % at 6.8 µM; 3,400 tested, under 10 active; AID 743027;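 active = mean percent activation of the reporter above a cutoff set as the average over tested compounds plus their standard deviation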
hcDAF12 conf: hcDAF-12 agonism, confirmation assay; shares compounds with hcDAF-12 act; HEK293 hcDAF-12 lit1-tk-luc reporter, luminescence; % of Δ7-dafachronic acid response; activation, % at 6.8 µM; actives 61% (n = 3,400); AID 743032;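 active = mean activation across triplicate tests above the threshold derived from the earlier primary screen, cut at about 5.5% in these data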;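 also: 0% = DMSO only wells and 100% = 3 µM Δ7-dafachronic acid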
Starred values were filed as active, the others as inactive; / = no result shown.

SMILES | hcDAF-12 act | DAX1 inh-1 | DAX1 inh-2 | AHR activator | hgDAF-12 ag | ssDAF-12 act | LXR ag | hcDAF12 conf
CC1CCCCN1S(=O)(=O)c1ccc(C(=O)Nc2ccccc2-c2nc3ccccc3s2)cc1 (stereo not given) | 11* | 0 | 0 | 13 | 1 | 0 | 0 | 4
O=C(N/N=C1\CC2CC=CC12)c1ccc(Br)cc1 (stereo not given) | -1 | 0 | 0 | 4 | 3 | -1 | / | /
O=C(Nc1nnc(SCC(=O)N2CCCc3ccccc32)s1)c1ccccc1 | 8.0* | -2 | 1 | 11 | 7 | -1 | 0 | 4
Cc1noc(C)c1N=Nc1ccccc1C(=O)O | 0 | 2 | -1 | 4 | 0 | -1 | / | /
Cc1ccc([C@H]2C[C@H](n3cc(COC(=O)c4ccccc4)nn3)[C@@H](O)CN2C(=O)c2cccs2)cc1 | -4 | 1 | 0 | / | 0 | -2 | / | /
O=C(NC(=S)Nc1ncccn1)c1ccc(F)cc1 | 3 | 3 | 1 | 1 | 5 | 0 | / | /
Cc1ccc(SC2=C(Sc3ccc(C)cc3)C(=O)c3ccccc3C2=O)cc1 | 9.7* | 3 | 2 | 24 | 6 | 1 | 0 | 2
COc1ccc(OC)c(CN2CCN(S(=O)(=O)c3ccccc3)CC2)c1 | 0 | 1 | 0 | 8 | -2 | -1 | / | /
COc1ccc(S(=O)(=O)NC(C)c2ccc3c(c2)OCCO3)cc1 (stereo not given) | 0 | 1 | 0 | / | 0 | -2 | / | /
CCCCn1cnc2c(oc3nc4c(cc32)CCCC4)c1=O | 8.3* | 0 | 3 | -3 | 11* | 0 | 1 | 4
C[C@H]1C(=O)N2[C@@H](C[C@]3(c4c[nH]c5ccccc45)c4ccccc4N(S(=O)(=O)c4ccccc4)[C@H]23)C(=O)N1C | 6.8* | / | / | / | 1 | -1 | 0 | 2
O=C(Cc1n[nH]c(=O)c2ccccc12)Nc1cc(Cl)ccc1-n1cncn1 | -1 | 0 | 0 | 33 | -1 | -1 | / | /
CCOC(=O)C(CC)n1cnc2c(nnn2-c2cccc(OC)c2)c1=O (stereo not given) | -3 | 0 | 0 | 5 | 0 | 0 | / | /
O=S(=O)([N-]c1nc2ccccc2nc1-[n+]1ccc(-c2ccncc2)cc1)c1ccccc1 | 6.9* | 2 | 2 | 3 | 10 | 0 | 0 | 3
O=C(Nc1ccccc1)c1cn2ccccc2n1 | 7.0* | -4 | 3 | 21 | 10 | 0 | 1 | 5
Cc1ccc(-n2nnc(-c3cc4ccccc4n3C)n2)cc1 | 9.7* | 2 | 1 | 46 | 3 | 1.0* | 1 | 13*
COc1ccc(CCNC(=O)Nc2nc(C(N)COCc3ccccc3)cs2)cc1OC (stereo not given) | -2 | / | -1 | / | -2 | 0 | / | /
Cc1ccc2c(c1)-c1c(cnn1CC(=O)O)CO2 | -1 | 1 | 1 | -1 | -2 | 0 | / | /
CC(=O)Oc1ccc(C(=O)Nc2ccc3c(c2)OCCO3)cc1 | 9.1* | 2 | 3 | 19 | 11* | 1 | 2 | 8.5*
CC(C)(C)c1ccc(C2(C)NC(=O)NC2=O)cc1 (stereo not given) | 8.7* | 2 | 0 | 0 | 1 | -1 | 0 | 2
COc1ccc(-c2nn(-c3ccccc3)cc2/C=N/O)cc1 | -1 | -2 | 0 | 38 | -1 | -1 | / | /
CC(=O)Nc1sc(NC(=O)c2ccc(C)cc2)nc1-c1cccs1 | -1 | 0 | 0 | 20 | 1 | -1 | / | /
c1ccc(-c2ccc(-c3ccccn3)s2)nc1 | 15* | 4.7* | 2 | 33 | 13* | 3.8* | 1 | 13*
COCCNC(=O)C(c1ccc(C)o1)N(C(=O)Cn1nnc2ccccc21)c1ccccc1 (stereo not given) | -1 | -1 | 0 | 1 | 3 | -2 | / | /
CN(C)CC(C)(C)CNS(=O)(=O)CC12CCC(CC1=O)C2(C)C (stereo not given) | -1 | -1 | 0 | -2 | -2 | -1 | / | /
SMILES | hcDAF-12 act | DAX1 inh-1 | DAX1 inh-2 | AHR activator | hgDAF-12 ag | ssDAF-12 act | LXR ag | hcDAF12 conf
O=C(OCC#CCSc1nnc(-c2cccc3ccccc23)o1)c1ccc(SC(F)(F)F)cc1 | -3 | / | / | / | 0 | -2 | / | /
COc1cc2c(cc1NC(=O)C(C)OC(=O)C1CC(=O)N(Cc3ccco3)C1)oc1ccccc12 (stereo not given) | 8.8* | 1 | 1 | 54* | 6 | 1.5* | 0 | 8.0*
COc1ccc(CN2CCN(S(=O)(=O)c3ccc(F)cc3)CC2)cc1OC | -2 | -1 | 0 | 4 | 0 | -2 | / | /
O=S(=O)(c1ccccc1)c1nc(-c2ccccc2)oc1N1CCCCC1 | 0 | 0 | 0 | 3 | 0 | -1 | / | /
COC(=O)/C(=C1/Oc2ccc(C)cc2S1)C(F)(F)F | 2 | -1 | 1 | -6 | 2 | -1 | / | /
CC(C)C(NC(=O)c1ccc(F)cc1)C(=O)NCC1CCCO1 (stereo not given) | 1 | 0 | 0 | 1 | 0 | -1 | / | /
Cc1ccc(S(=O)(=O)N/N=C\C=C\c2ccccc2)cc1 | 6.7* | 0 | 1 | 0 | 3 | -1 | 0 | 0
O=S(=O)(Nc1c(O)ccc2ccccc12)c1ccc(F)cc1 | 8.1* | 3 | 1 | 55* | 1 | 1.1* | 0 | 8.6*
COc1ccc(C(C)(C)C)cc1NC(=O)CNc1cccc2ccccc12 | 7.6* | -1 | 0 | 46 | -3 | -1 | 0 | 0
CC(C)C[C@H](NC(=O)c1ccco1)C(=O)N1CCC[C@H]1C(=O)NCc1ccccc1 | -1 | / | -1 | / | 1 | -1 | / | /
CCN(CC)C(=O)C1CC(=O)N(c2ccc(F)c(Cl)c2)C1 (stereo not given) | -1 | 2 | 0 | -1 | 0 | 0 | / | /
Cn1c(SCc2nc3ccccc3s2)nnc1-c1cccs1 | 7.1* | 1 | 0 | 16 | 6 | 1.5* | 0 | 4
COc1ccc(NC(=O)[C@@]2(CC(=O)O)CC(/C=C/c3ccccc3)=NO2)cc1 | 7.9* | 1 | 0 | 0 | 1 | 0 | 0 | 1
CCOC(=O)c1[nH]c2ccccc2c1NC(=O)CC(C)(C)C | 6.8* | -1 | 0 | 29 | 5 | 0 | 0 | 5
CCN1C(=O)[C@H]2[C@@H](c3ccc(OC)cc3)N[C@]3(CCCN(Cc4ccc(F)cc4)C3=O)[C@H]2C1=O | -1 | 0 | 0 | / | -1 | -1 | / | /
N#CCc1c(C#N)c(N)nc(N2CCCC(O)C2)c1C#N (stereo not given) | 0 | 2 | 1 | 6 | 0 | -1 | / | /
O=C(Nc1ccc(Cl)cc1)N1CCC(c2nc(-c3cccs3)no2)CC1 | 0 | 0 | 1 | 41 | 0 | -2 | / | /
COC(=O)C(C)Oc1ccc(-c2nccc(-c3ccccn3)n2)cc1 (stereo not given) | -3 | 1 | 0 | 4 | 3 | -1 | / | /
